# Data from PubChem BioAssay AID2016 (NMMLSC, 2009).
# Out of some 330,000 compounds screened, about 1,700 (0.52%) were called active. This is one part of a sample in which actives are shown more often than they occur. Unmarked numbers belong to inactive results.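 Rule for the calls: active = GFP response versus DMSO above a set limit, roughly screen mean plus 3 SD (cut at about 180% in these data); inconclusive = fewer than 70 cells counted for a yeast strain; inactive = the rest.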
# Experiment: modulators of MEP2-GFP levels in yeast, primary screen, S. cerevisiae, multiplex flow cytometry, MLPCN library (AID 2016);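 note: median GFP fluorescence of the barcode-gated MEP2-GFP cells per well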
# Conditions: S. cerevisiae MEP2-GFP strain, 3 h, at 10 µM, hits give high values, 100% = DMSO control level
row,SMILES,GFP response vs DMSO
1,CCCC(=O)N(CCc1ccccc1)Cc1nc2ccccc2c(=O)[nH]1,85.6%
2,O=C(c1ccccc1)N1CCN(c2ccc([N+](=O)[O-])c(NCc3ccco3)c2)CC1,102%
3,Brc1ccc2c(c1)[C@H]1OCC[C@H]1[C@@H](c1cccs1)N2,102%
4,COC(=O)C[n+]1cccc2ccccc21,221% (active)
5,CC(=O)N(C)c1ccc(NC(=O)C(F)(F)F)cc1,100%
6,Cc1ccc(F)c(NC(=O)CCOc2ccccc2C)c1,96.5%
7,Cc1c(C(=O)OCC(=O)N2CCCC2=O)oc2ccccc12,108%
8,CCn1ncc(Br)c1C(=O)Nc1cc(C)ccc1F,233% [may fluoresce violet] (active)
9,COc1ccc2sc(-c3ccc(N(C)C)cc3)c(-c3ccc4cc[nH]c4c3)c2c1,105%
10,COc1ccc(-n2nc(C(=O)NCC(=O)N3CCCCCC3)c3ccccc3c2=O)cc1Cl,107%
11,CC[n+]1cc(C)ccc1/C=C/c1ccc(N(C)C)cc1,180% (active)
12,COCCNC(=O)C(c1ccc(C)cc1)N(C(=O)CCC(=O)Nc1ccccn1)c1cccc(C)c1 (stereo unspecified),107%
13,O=C(Nc1cccc2cccnc12)c1cccc(Cl)c1,567% [may fluoresce violet] (active)
14,COc1cc(C)c(Cl)cc1S(=O)(=O)n1ccnc1,92%
15,Cc1cc(C)cc(NC(=O)COc2coc(CN3CCN(c4ccccc4)CC3)cc2=O)c1,105%
16,Nc1nc(SCC(=O)Nc2ccc(Cl)c([N+](=O)[O-])c2)n[nH]1,106%
17,O=C(NCc1ccccc1Cl)C1CCN(S(=O)(=O)N2CCOCC2)CC1,93.8%
18,O=C(CSc1n[nH]c(=O)n1-c1ccccc1)Nc1ccccc1C(F)(F)F,109%
19,Clc1ccc(CN2CCCCCC2)cc1Cl,111%
20,CCN(CC(=O)NCc1cccs1)C(=O)c1ccc(OC)c(S(=O)(=O)N2CCOCC2)c1,96%
21,Cc1cc(C)c(S(=O)(=O)NCCCN2CCOCC2)cc1Br,103%
22,O=S(=O)(Nc1ncccn1)c1ccc(NS(=O)(=O)c2cccc(Cl)c2Cl)cc1,103%
23,CC(=O)O[C@]1(C(C)=O)CC[C@H]2[C@@H]3C=C(C)C4=CC(=O)CC[C@]4(C)[C@H]3CC[C@@]21C,180% [may fluoresce violet] (active)

row,SMILES,GFP response vs DMSO
1,CCOC(=O)C(C)n1cnc2c(nnn2-c2ccc(F)cc2)c1=O (stereo unspecified),98.2%
2,COc1ccc(CSc2nnnn2-c2ccc(C(=O)O)cc2)cc1,114%
3,COc1ccccc1C(=O)COC(=O)COc1ccc(C#N)cc1,114%
4,C=CCNC(=O)C12CC3CC(C1)CC(C(=O)NCC=C)(C3)C2,106%
5,Cc1ccc(SCC2=NNC(=O)C2)cc1,249% [may fluoresce violet] (active)
6,COCC(C)OC(=O)c1c(N)n(CCCN2CCOCC2)c2nc3ccccc3nc12 (stereo unspecified),210% [may fluoresce violet] (active)
7,CC(=O)c1cccc(OCc2cc(C(=O)NC(C)Cc3cccnc3)no2)c1 (stereo unspecified),92.2%
8,Cn1c(=O)n(C)c(=O)n(CC(=O)N2CCCCC2)c1=O,95.9%
9,O=c1c2ccccc2nc(N/N=C/c2ccccc2)n1O,95.1%
10,Cc1ccc(-c2csc(NC(=O)Cn3[nH]c(=O)c4ccccc4c3=O)n2)cc1,102%
11,Cc1cc2cc3c(cc2nc1SCC(=O)Nc1c(C)cccc1C)CCC3,94.7%
12,O=c1c(-c2ccccc2Cl)c[nH]n1-c1ccccc1,99.8%
13,CC1(C)Cc2c(sc3nc(SCC(=O)NCc4ccccc4)n(-c4ccccc4)c(=O)c23)CS1,107%
14,O=S(=O)(NC1CC1)c1ccc(F)c(F)c1,101%
15,O=C(c1cccc(Cl)c1)N1CCN(Cc2ccccc2)CC1,110%
16,NC(=O)C1CCN(C(=O)/C(=C/c2ccco2)NC(=O)c2ccccc2)CC1,215% [may fluoresce violet] (active)
17,CCc1ccc2nc(N(CCCN(C)C)C(=O)c3ccc4c(c3)OCCO4)sc2c1,104%
18,COc1ccc(C)cc1NC(=O)CN1c2cccc3cccc(c23)S1(=O)=O,101%
19,COc1cccc(-n2c(SCC(=O)NC3CCS(=O)(=O)C3)nc3ccccc3c2=O)c1 (stereo unspecified),109%
20,CCSC1=NCCN1C(=O)c1ccc(S(=O)(=O)N(CC)CC)cc1,106%
21,O=C(N/N=C/c1ccc(Cl)c(Cl)c1)c1ccc2nc[nH]c2c1,97.5%
22,COc1ccc(-c2c(C(C)=O)c(C)nc3sc4c(=O)n(-c5ccc(C)cc5)nnc4c23)cc1,105%
23,COc1c(C)c2c(c(O)c1C/C=C(\C)CCC(=O)O)C(=O)OC2,297% [may fluoresce violet] (active)

row,SMILES,GFP response vs DMSO
1,CCc1noc(C)c1C(=O)NNC(=O)c1ccc(F)cc1,100%
2,CCOC(=O)N1CCN(C(=O)COc2ccc(Br)cc2)CC1,104%
3,CC(=O)Nc1ccc(Nc2cc(C)nc(Nc3ccc(NC(C)=O)cc3)n2)cc1,92%
4,CCc1ccccc1NC(=O)CSc1nnc(CCNC(=O)OC(C)(C)C)o1,114%
5,O=C1c2ccccc2NC(c2ccc(-c3cccc(Cl)c3)o2)N1O (stereo unspecified),103%
6,Cc1ccc2nc3c(cc(C(=O)NCCc4ccccc4)c(=N)n3CC3CCCO3)c(=O)n2c1 (stereo unspecified),238% [may fluoresce violet] (active)
7,CC(=O)OC(C(=O)NCCc1ccccc1)c1cccnc1 (stereo unspecified),234% [may fluoresce violet] (active)
8,Nc1nnc(SCC(=O)OCc2ccc(Cl)c(Cl)c2)s1,95.3%
9,C/C(=N\NC(=O)c1ccc2ccccc2c1)c1cccnc1,91.2%
10,CCc1ccc(OCC2c3cc(OC)c(OC)cc3CCN2C(C)=O)cc1 (stereo unspecified),269% [may fluoresce violet] (active)
11,COC(=O)Nc1ncc(CN2C(=O)c3ccccc3C2=O)s1,109%
12,C/C(=N\NC(=O)c1cccnc1)c1ccc(-c2ccccc2)cc1,189% [may fluoresce violet] (active)
13,CCN(CC(=O)NC(=O)NCc1ccccc1)Cc1nc2ccccc2c(=O)[nH]1,98.5%
14,CCOC(=O)N1CCN(S(=O)(=O)c2ccc(OC)cc2)CC1,98.6%
15,COc1ccccc1OCCCC(=O)Nc1ccc2c(c1)OCCO2,92.3%
16,CCOc1cc2[nH]c(=O)n(CCC(=O)NCc3ccc(OC)cc3)c(=O)c2cc1OCC,223% [may fluoresce violet] (active)
17,O=C(CC1CCCCC1)NCc1ccc(F)cc1,92.1%
18,Cc1nnc(N(Cc2ccco2)C(=O)c2ccno2)s1,99%
19,COc1ccc2sc(-c3ccc(N(C)C)cc3)c(C#CCO)c2c1,180% [may fluoresce violet] (active)
20,Cc1ccc(-c2csc(N(Cc3ccco3)C(=O)c3cccs3)n2)cc1,109%
21,O=C(CSc1nnc(-c2ccncc2)n1-c1ccc(Cl)cc1)Nc1ccc(C(=O)O)cc1,101%
22,Cc1cc(NC(=O)CCC(=O)N(CC(=O)NC2CCCC2)c2ccc(F)cc2)no1,101%
23,Cc1ccc(S(=O)(=O)N(Cc2cc3ccccc3[nH]c2=O)CC2CCCO2)cc1 (stereo unspecified),195% [may fluoresce violet] (active)

row,SMILES,GFP response vs DMSO
1,CCOCCn1c(C(C)C)nc2ccccc21,94.3%
2,Cc1ccc(-n2cc3ccc([N+](=O)[O-])cc3n2)cc1,98.2%
3,CCC(CO)Oc1cc(NC(=O)c2ccc(Cl)cc2)c2ncn(C(C)C)c2c1 (stereo unspecified),102%
4,CCOc1ccc(CN(C)C(=O)c2ccc(=O)[nH]c2)cc1,104%
5,Cc1cc(C)n(-c2ccc(NC(=O)C3CCCCN3C(=O)c3cccs3)cc2)n1 (stereo unspecified),92.9%
6,CC1CC(=S)Nc2ccccc2N1Cc1ccccc1 (stereo unspecified),98.4%
7,Cc1noc(C)c1-c1nc(CSc2ccc(Cl)cc2)no1,105%
8,CN(c1ccccc1)c1ccc(/C=c2\s/c(=C(/C#N)C(=O)C(C)(C)C)n(Cc3ccco3)c2=O)cc1,343% (active)
9,NCCCCCC(=O)N/N=C/c1ccc2nccnc2c1,673% [may fluoresce violet] (active)
10,CCOCc1nnc(NC(=O)CCC2CCCCC2)s1,110%
11,CCOc1cc(N2CCOCC2)c(OCC)cc1NC(=O)COc1cccc(Cl)c1,107%
12,COc1cccc(NC(=O)C(Sc2nnnn2C)c2ccccc2)c1 (stereo unspecified),100%
13,CC(C)(C)NC(=O)C(c1ccc(Cl)cc1)N(CCO)C(=O)c1snc(C(N)=O)c1N (stereo unspecified),97.4%
14,CCOc1ccccc1NC(=O)C12CC3CC(C1)CC(c1ccc(C)cc1)(C3)C2,97.6%
15,COc1ccccc1P(=O)(c1ccccc1)c1ccccc1NC(C)=O (stereo unspecified),83.1%
16,CC(C)(C)c1ccc(C(CC(=O)O)NS(=O)(=O)Cc2ccccc2)cc1 (stereo unspecified),98.8%
17,Brc1ccccc1C1Nc2cccc3cccc(c23)N1,104%
18,CCOc1ccc2nc(N(CCCN(C)C)C(=O)c3ccc(C(=O)c4ccccc4)cc3)sc2c1,104%
19,N#Cc1cccc(NC(=O)COC(=O)c2ccccc2C(=O)c2ccc(Cl)c([N+](=O)[O-])c2)c1,112%
20,Cc1ccc(C)c(OCC(=O)N2CCN(C(=O)c3ccco3)CC2)c1,105%
21,CC(NC(=O)c1cccc2ccccc12)c1ccc2c(c1)CCCC2 (stereo unspecified),148%
22,Cc1cc(=O)oc2cc(NC(=O)C(C)Oc3ccccc3)ccc12 (stereo unspecified),99.1%
